Unmarked numbers belong to inactive results. Rule as the data show it: active = inhibition above about 30%; inactive = the rest.
Each molecule was assayed on transactivating tegument protein VP16 (Human herpesvirus 1), Gal4-VP16 luciferase reporter (assay: VP16 transactivation inhibitors, counter-screen for SRC3 inhibitor project, cell-based, luminescence, high throughput (AID 588794)). Settings: mammalian cells, VP16-driven luciferase reporter luminescence; at 3.6 µM; active compounds read high.

| SMILES | inhibition [%] |
| --- | --- |
| C/C(=N\NC(=O)COc1ccccc1-c1ccccc1)c1ccc(O)cc1O | 10.5 |
| Cc1ccccc1-n1nnnc1Sc1nnnn1-c1ccccc1 | 7.79 |
| CC(C)C[C@H]1CNC(=S)N1C[C@H]1CCCN1C[C@H](Cc1ccc(O)cc1)N1C[C@H](CC(C)C)N(CC2CCCCCC2)C1=S | 16.3 |
| CCc1cccc(CC)c1C(OC(C)=O)c1cccnc1 (stereo not given) | -7.1 |
| Cc1cccc(N2C(=O)c3cccnc3C2=O)c1 | -4.38 |
| Cc1cc(C)n(-c2ccc(C(=O)Nc3cccc(S(=O)(=O)N(C)C)c3)cc2)n1 | 18.6 |
| CCOc1ccc(N2C(=O)/C(=C/c3cc(OC)c(OC)c(OC)c3)N(CC(=O)OC)C2=S)cc1 | 12.7 |
| Cc1ccc(NC(=O)C2CCN(c3ncnc4c3nc3n4CCCCC3)CC2)cc1Cl | -3.54 |
| COc1ccc(-n2c(-c3ccc(Br)cc3)c[n+]3c2SC(C)C3)cc1 (stereo not given) | 23.3 |
| Cc1c(P(=S)(c2ccccc2)c2ccccc2)[n+]2ccccc2n1CCc1ccccc1 | 22 |
| c1cncc(CNc2ncnc3sc4c(c23)CCC4)c1 | 9.1 |
| O=C(CSc1nnc(COc2ccc(Cl)cc2)o1)N1CCOCC1 | -7.96 |
| CCc1c(C)nc2ncnn2c1NCCc1ccc(Cl)cc1 | 25.9 |
| Cc1sc2ncnc(Sc3nnnn3-c3ccccc3)c2c1C | -6.56 |
| CC(=O)Nc1ccc(S(=O)(=O)Oc2ccccc2N2CCCCC2)cc1 | 0.67 |
